From PubChem BioAssay AID1159580 (chemical genetic matrix, 2015)
In all, about 5,500 compounds went through this assay and about 2,000 (36%) were called active. Roughly 18% stayed inconclusive and do not appear here. Cut-off read from the data, not from the text of the source: active = normalized growth mostly below about 0.91 (no sharp cut-off); inconclusive = no clear call, values can overlap the other calls; inactive = mostly above about 0.92. This is one part of the list.

Experiment: chemical genetic growth profiling, strain panel (AID 1159580);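 note: tested at 20 µM; growth read once vehicle control cultures reached saturation at 30 °C; 1 = growth at the plate median or of vehicle wells; lower values mean less growth of the strain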
Details: S. cerevisiae deletion strains, growth OD

Measured: normalized growth

C=C1CC2C(CCC3(C)C(=O)CCC23)C2(C)C=CC(=O)C=C12 (stereo unspecified)
inactive: locus YAL021C, strain ccr4, stronger effect = lower value 0.958 | locus YAL030W, strain snc1, stronger effect = lower value 0.949 | locus YBL061C, strain skt5, stronger effect = lower value 0.928 | locus YBR023C, strain chs3, stronger effect = lower value 0.941 | locus YBR171W, strain sec66, stronger effect = lower value 0.92 | locus YBR231C, strain swc5, stronger effect = lower value 0.943 | locus YBR279W, strain paf1, stronger effect = lower value 0.963 | locus YCL011C, strain gbp2, stronger effect = lower value 0.935 | locus YCL016C, strain dcc1, stronger effect = lower value 0.983 | locus YCL069W, strain vba3, stronger effect = lower value 0.927 | locus YCR088W, strain abp1, stronger effect = lower value 0.947 | locus YDL005C, strain med2, stronger effect = lower value 0.942 | locus YDL040C, strain nat1, stronger effect = lower value 0.941 | locus YDR001C, strain nth1, stronger effect = lower value 0.936 | locus YDR069C, strain doa4, stronger effect = lower value 0.944 | locus YDR137W, strain rgp1, stronger effect = lower value 0.931 | locus YDR159W, strain sac3, stronger effect = lower value 0.919 | locus YDR195W, strain ref2 0.945 | locus YDR297W, strain sur2, stronger effect = lower value 0.946 | locus YDR335W, strain msn5, stronger effect = lower value 0.951 | locus YEL061C, strain CIN8 (second series), stronger effect = lower value 0.922 | locus YER015W, strain faa2, stronger effect = lower value 0.939 | locus YER016W, strain bim1, stronger effect = lower value 0.955 | locus YER111C, strain swi4, stronger effect = lower value 0.945 | locus YER155C, strain BEM2 (second series), stronger effect = lower value 0.946 | locus YFR010W, strain ubp6, stronger effect = lower value 0.928 | locus YGL167C, strain pmr1, stronger effect = lower value 0.928 | locus YGL173C, strain kem1, stronger effect = lower value 0.95 | locus YGL240W, strain doc1, stronger effect = lower value 0.95 | locus YGL253W, strain hxk2, stronger effect = lower value 0.944 | locus YHR013C, strain ard1, stronger effect = lower value 0.908 | locus YHR027C, strain rpn1, stronger effect = lower value 0.93 | locus YHR142W, strain chs7, stronger effect = lower value 0.905 | locus YJL092W, strain hpr5, stronger effect = lower value 0.932 | locus YJL095W, strain BCK1 (second series), stronger effect = lower value 0.952 | locus YJL115W, strain asf1, stronger effect = lower value 0.928 | locus YJL129C, strain trk1, stronger effect = lower value 0.96 | locus YJL154C, strain vps35, stronger effect = lower value 0.936 | locus YJL166W, strain qcr8, stronger effect = lower value 0.962 | locus YJL187C, strain SWE1, stronger effect = lower value 0.939 | locus YKL160W, strain elf1, stronger effect = lower value 0.998 | locus YKR026C, strain gcn3, stronger effect = lower value 0.939 | locus YKR091W, strain srl3, stronger effect = lower value 0.95 | locus YLL001W, strain dnm1, stronger effect = lower value 1.01 | locus YLL026W, stronger effect = lower value 0.936 | locus YLL041C, strain sdh2, stronger effect = lower value 0.939 | locus YLR027C, strain aat2, stronger effect = lower value 0.98 | locus YLR221C, strain rsa3, stronger effect = lower value 0.992 | locus YLR258W, strain gsy2, stronger effect = lower value 0.945 | locus YLR262C, strain YPT6 (second series), stronger effect = lower value 0.925 | locus YLR320W, strain mms22, stronger effect = lower value 0.991 | locus YLR342W, strain FKS1, stronger effect = lower value 0.929 | locus YLR357W, strain rsc2, stronger effect = lower value 0.991 | locus YLR370C, strain arc18, stronger effect = lower value 0.937 | locus YLR384C, strain iki3, stronger effect = lower value 0.925 | locus YML120C, strain ndi1, stronger effect = lower value 0.96 | locus YMR058W, strain fet3, stronger effect = lower value 0.929 | locus YMR125W, strain sto1, stronger effect = lower value 0.989 | locus YMR129W, stronger effect = lower value 0.928 | locus YMR205C, strain PFK2, stronger effect = lower value 0.992 | locus YMR231W, strain pep5, stronger effect = lower value 0.946 | locus YNL209W, strain ssb2, stronger effect = lower value 0.957 | locus YNL248C, strain rpa49, stronger effect = lower value 1 | locus YNL322C, strain KRE1 (second series), stronger effect = lower value 0.934 | locus YNR049C, strain mso1, stronger effect = lower value 0.932 | locus YOR070C, strain gyp1, stronger effect = lower value 0.938 | locus YOR080W, strain dia2, stronger effect = lower value 0.934 | locus YOR083W, strain WHI5, stronger effect = lower value 0.994 | locus YOR106W, strain vam3, stronger effect = lower value 0.969 | locus YOR265W, strain rbl2, stronger effect = lower value 0.948 | locus YOR270C, strain vph1, stronger effect = lower value 0.895 | locus YOR290C, strain snf2, stronger effect = lower value 0.941 | locus YPL051W, strain arl3, stronger effect = lower value 0.988 | locus YPL078C, strain atp4, stronger effect = lower value 1 | locus YPL106C, strain sse1, stronger effect = lower value 0.95 | locus YPL240C, strain hsp82, stronger effect = lower value 0.969
active: locus YAL026C, strain drs2, stronger effect = lower value 0.905 | locus YBR009C, strain hhf1, stronger effect = lower value 0.85 | locus YDR334W, strain swr1, stronger effect = lower value 0.896 | locus YDR392W, strain spt3, stronger effect = lower value 0.733 | locus YEL003W, strain gim4, stronger effect = lower value 0.912 | locus YEL037C, strain rad23, stronger effect = lower value 0.917 | locus YGL227W, strain vid30, stronger effect = lower value 0.874 | locus YJL164C, strain tpk1, stronger effect = lower value 0.916 | locus YNL071W, strain lat1, stronger effect = lower value 0.883 | locus YOR001W, strain rrp6, stronger effect = lower value 0.881
